# Assay outcomes deposited in PubChem by National Center for Advancing Translational Sciences (NCATS).
# HT1080-NT tox: kills 2HG-producing HT-1080-NT fibrosarcoma cells; 360,000 compounds, 1.6% hits; Potency, µM (doses to about 46.1 µM), most hits filed as cytotoxic; HT-1080-NT fibrosarcoma viability, CellTiter-Glo ATP luminescence, 48 h;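 note: NT is the 2HG producing partner of a matched IDH1 knockdown line; nearly all actives have a fitted effect of over 55% in size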
#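 HT-1080-NT; 750 cells/well; 5% FBS RPMI; 48 h compound, 37 degrees C; CellTiter-Glo luminescence; curve fitting and curve-class assignment.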
# DT40 TDP1 CPT: growth inhibition of DT40 Tdp1-/-;hTDP1 cells with camptothecin (screen for TDP1 inhibitors); chicken DT40 Tdp1-/-;hTDP1 cells + 20 nM CPT, ATP luminescence, 48 h; Potency, µM (doses to about 46.2 µM), hits mostly inhibitors; 420,000 compounds, 12% hits; AID 686979; note: nearly all actives have a fitted effect of over 55% in size
#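 Chicken DT40 Tdp1-/- cells stably complemented with human TDP1 were seeded at 400 cells/well in medium containing 20 nM camptothecin, exposed to pin-transferred compounds, and grown at 37 °C for at least 48 hr. Viability was read as ATP luminescence.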
# TDP1 cell noCPT: qHTS for Inhibitors of human tyrosyl-DNA phosphodiesterase 1 (TDP1): qHTS in cells in absence of CPT; 420,000 compounds, 15% hits; DT40 Tdp1-/- hTDP1 cells, no CPT, ATP luminescence, 48 h; Potency, µM (titrated, usually from 46.2 µM), actives largely listed as inhibitors; AID 686978, 2013; note: nearly all actives have a fitted effect of over 55% in size
#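 Chicken DT40 Tdp1-/- cells stably complemented with human TDP1 were seeded at 400 cells/well with DMSO in place of 20 nM camptothecin. After compound pinning, cells grew at least 48 hr at 37 °C; viability read by CellTiter-Glo luminescence.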
# HT1080 IDH1KD tx: HT-1080 IDH1 knockdown cell toxicity (counter line); HT-1080 IDH1 knockdown viability, ATP luminescence, 48 h; Potency, µM (highest dose often 46.1 µM), most hits filed as cytotoxic; 360,000 compounds, 2% hits
#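 Luminescent ATP read-out (CellTiter-Glo, 10 min at room temperature) after 48 h compound exposure at 37 °C gave viability of IDH1-knockdown HT-1080 cells. Activity was normalised to DMSO and cell-free wells, then fitted as concentration-response curves.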
# IL1B secr inh: inhibitors of inflammasome signaling (IL-1 beta secretion); THP-1 LPS/ATP IL-1B secretion, AlphaLISA, 16 h; stronger effect = lower value; activity change, % at 57.5 µM; 360,000 compounds, 4.7% hits; AID 743279; in the data active = activity change below about -50%; inconclusive = mostly about -30% to -49%
#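 THP-1 cells pretreated 1 hr with compounds (up to 57.5 uM final), then stimulated with LPS (250 ng/mL final) plus ATP (1.25 mM final); secreted IL-1B measured by AlphaLISA after 16 hr, decreased signal indicating inhibition.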
# Hits are given with their value; - = inactive; ? = inconclusive; . = no result given; [ ] = dose if it differs, or a comment. Compounds with a hit are over-represented: about 19% of the library has one in this group of screens. Unless noted, calls come from the whole dose curve; as a rule, active = well fitted curve in the direction sought with a large enough effect; inconclusive = small, poorly fitted or top-dose-only effect, or another doubt; inactive = no such curve, though single readings can be large; an effect the other way counts as inactive or inconclusive.
SMILES,HT1080-NT tox,DT40 TDP1 CPT,TDP1 cell noCPT,HT1080 IDH1KD tx,IL1B secr inh
Cc1cc(Cl)ccc1NC(=O)CN1C(=O)COc2ccc(S(=O)(=O)N3CCC(C)CC3)cc21,.,-,-,.,.
O=C(c1ccncc1)N1CCN(S(=O)(=O)c2ccccc2Br)CC1,-,-,-,-,-
Cc1ccc(S(=O)(=O)N(C)C)cc1NC(=O)c1cncc(Br)c1,?,13µM,12µM,?,-
CCOC(=O)N1CCN(Cc2nc3c(c(=O)n(C)c(=O)n3C)n2Cc2ccc(F)cc2)CC1,-,?,?,-,-
COc1ccccc1NS(=O)(=O)c1ccc(N/N=C/c2c(C)nn(-c3ccccc3)c2N2CCCC2)c([N+](=O)[O-])c1,-,?,6.5µM,-,-
Cc1cc(C)nc(N/N=C/c2ccccc2OCc2cccc(Br)c2)n1,?,?,18µM,?,-62
COc1cc2oc(=O)c(CC(=O)NCCc3ccccc3)c(C)c2cc1Cl,.,-,-,.,.
O=C(CCN1C(=O)/C(=C/c2cccs2)SC1=S)N1CCCCC1,?,5.8µM,7.3µM,?,-104
CSCCC(NS(=O)(=O)c1cccs1)C(=O)Nc1ccc(C)c(Cl)c1 (stereo not drawn),.,-,-,.,.
COc1cc(Cn2c3ccc(NC(=O)CCc4ccccc4)cc3c(=O)n2C)ccc1F,?,6.5µM,2.9µM,?,-
CC(C)c1ccc(NC(=O)COC(=O)CSc2nnc(N)s2)cc1,-,-,-,-,-
Cc1nnc(Cc2ccccc2)c2n[nH]c(C)c12,-,0.73µM,0.73µM,-,-
Cc1cccc(C(O)c2ncc(-c3ccc4ccccc4c3)[nH]2)c1C (stereo not drawn),-,?,?,-,-
O=C(CCc1cn(Cc2ccc(F)cc2)c2ccccc12)N1CCOCC1,-,-,-,-,-
O=C(NC(=S)Nc1cc(-c2nc3ccccc3[nH]2)ccc1Cl)c1ccc2c(c1)OCO2,-,5.2µM,3.7µM,?,-
COc1cc2nc(N3CCCCC3)nc(NC3CCN(Cc4ccccc4)CC3)c2cc1OC,14µM,5µM,3.2µM,10µM,.
C[C@@]12CCC[C@H]1[C@@H]1CC[C@H]3C[C@@H](O)CC[C@]3(C)[C@H]1CC2,.,-,-,.,.
Cc1cc(NC(=O)c2ccc(Cl)cc2Cl)no1,-,-,-,-,?
CC(=O)C1C(=O)C=C(c2cccs2)CC1c1ccccc1 (stereo not drawn),-,-,?,-,-
O=C(Cn1cc(SCc2c(F)cccc2Cl)c2ccccc21)N1CCCCCC1,.,23µM,?,.,.
CC(C)C1C(=O)N(Cc2cn(CCC3OCCCO3)nn2)CCS(=O)(=O)N1Cc1ccc(-c2ccc(Cl)c(Cl)c2)cc1 (stereo not drawn),16µM,23µM,18µM,?,-80
O=C(Nc1ccccc1)c1sc(Cl)nc1-c1ccccc1,-,?,?,-,-
O=c1n(Cc2cccc(F)c2)c2ccccc2c2nc(-c3ccccc3)nn12,.,?,18.4µM,.,.
O=C(c1cccc(F)c1)N1CCC[C@@]2(CCN(c3ncccn3)C2)C1,.,-,-,.,.
Cc1nn(-c2ccc(N3CCCC3)nn2)c(C)c1CCC(=O)NCc1ccccc1F,.,-,-,.,.
SMILES,HT1080-NT tox,DT40 TDP1 CPT,TDP1 cell noCPT,HT1080 IDH1KD tx,IL1B secr inh
CCOC(=O)C1CCN(C(c2ccc(C)cc2)c2sc3nc(-c4ccco4)nn3c2O)CC1 (stereo not drawn),.,-,-,.,.
COc1cc2oc3ccccc3c(=O)c2cc1OC,-,?,?,-,-51
O=C(NCCCN1CCN(c2cccc(Cl)c2)CC1)Nc1ccccc1C(F)(F)F,.,14.6µM,?,.,.
CN(C)CC(C)(C)NS(=O)(=O)c1ccc(Cl)cc1,-,-,-,-,-
COc1ccc(NC(=S)N2CCC(C(=O)c3ccc(OC)cc3)CC2)cc1,-,?,16µM,-,-
CC1=CC(C)(C)N(S(=O)(=O)c2ccc(C)cc2)c2ccc(C)cc21,3.2µM,5.8µM,18µM,6.3µM,-
CC(C(=O)Nc1cccc([N+](=O)[O-])c1)N1CCN(C/C=C/c2ccccc2)CC1 (stereo not drawn),-,?,?,-,-72
CCN1CCN(C(=O)c2ccc3nc(-c4ccccc4)c(-c4ccccc4)nc3c2)CC1,-,-,-,-,-
Cc1nc(-c2cccc(NS(=O)(=O)c3ccccc3)c2)cs1,-,?,-,-,-
O=C(c1ccc2c(c1)OCO2)C1CCCN(Cc2ccc3cccc(F)c3n2)C1 (stereo not drawn),-,?,21µM,-,-
Cc1ccccc1C(=O)N1CCc2cc(-c3csc(NC(=O)CN4CCCC4)n3)ccc21,?,?,?,?,-
Cc1ccc(Cl)cc1N1CCN(CCNC(=O)Nc2ccccc2Cl)CC1,.,16.4µM,11.6µM,.,.
CC(C)(C)S(=O)N1Cc2cc(CO)cc(CCO)c2[C@H]1CCO (stereo partly drawn),-,-,-,-,-
N#CCn1cc(/C=N/NC(=O)c2cc3c(ccc4ccccc43)o2)c2ccccc21,?,21µM,12µM,9.2µM,-
COc1cc(/C=C2\C=Cc3ccccc32)cc(OC)c1OC,.,?,16µM,.,.
O=C(NCc1cc(C(F)(F)F)cc(C(F)(F)F)c1)C1CC(c2c(Cl)cccc2Cl)=NO1 (stereo not drawn),-,?,?,-,-50
CCOC(=O)N1CCN(C(=O)C2CCCN(S(=O)(=O)c3ccc(OCC)cc3)C2)CC1 (stereo not drawn),-,?,16.4µM,-,-
Cc1cccc(CNc2nc(-c3ccccc3CN(C)C)nc3ccccc23)c1,.,13µM,5.2µM,.,.
CCOC(=O)c1ccc(NC(=S)Nc2cccc(C)n2)cc1,-,?,?,-,-
CCCCNC(=O)CCSc1nc(-c2ccc3c(c2)OCO3)cc(C(F)(F)F)n1,.,-,-,.,.
CC(NS(=O)(=O)c1ccc(Br)cc1F)[C@H](O)c1ccccc1 (stereo partly drawn),-,-,?,-,-
CCN(CC)c1ccc(/C=N/NC(=O)c2ccc3nc[nH]c3c2)c(O)c1,?,18.4µM,?,2.06µM,-
Cn1c(O)c(N=NC(=O)c2cccc(S(=O)(=O)N3CCCCC3)c2)c2ccccc21,-,16µM,?,-,-
O=C1Nc2cc(C(=O)N3CCc4ccccc4C3)ccc2S/C1=C\c1ccccc1,-,-,-,-,-
CN(C(=O)CSc1nnc(-c2ccccc2)c(-c2ccccc2)n1)C1CCS(=O)(=O)C1 (stereo not drawn),-,16.4µM,20.6µM,-,-
CCOCCCn1c(=N)c(C(=O)NCc2cccnc2)cc2c(=O)n3cc(C)ccc3nc21,.,-,-,.,.
